Here are results for twelve sequences from PMC7862700, “An all-to-all approach to the identification of sequence-specific readers for epigenetic DNA modifications on cytosine”.

Common to all, as to test: DAPPL (digital affinity profiling via proximity ligation, sequencing); 10 mM Tris-HCl pH 7.5, 50 mM NaCl, 1 mM DTT, 4% glycerol, room temperature, 30 min; GST-TFs on glutathione beads, 16-mer random dsDNA library, 0.1% formaldehyde crosslink after washing; high values mean tight binding
Experiment [1] concerns the target T1, FLI1 (Homo sapiens, UniProt Q01543 1-452).
T1 sequence: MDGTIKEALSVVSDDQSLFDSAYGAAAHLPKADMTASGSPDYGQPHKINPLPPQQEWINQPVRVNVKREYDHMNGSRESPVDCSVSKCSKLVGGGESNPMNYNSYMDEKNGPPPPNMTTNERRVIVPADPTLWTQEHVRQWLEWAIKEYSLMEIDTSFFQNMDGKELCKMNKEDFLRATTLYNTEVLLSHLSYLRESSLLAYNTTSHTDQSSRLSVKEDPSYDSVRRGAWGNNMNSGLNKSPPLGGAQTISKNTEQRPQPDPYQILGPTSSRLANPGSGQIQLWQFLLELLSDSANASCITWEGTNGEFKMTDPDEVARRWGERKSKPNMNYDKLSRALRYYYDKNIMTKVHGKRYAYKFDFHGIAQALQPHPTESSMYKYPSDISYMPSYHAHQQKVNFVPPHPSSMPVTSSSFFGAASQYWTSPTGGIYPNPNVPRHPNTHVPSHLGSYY
The settings on record: protein: recombinant; tags: N-terminal GST; dsDNA, one strand shown. In a few lines:
(§1)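 Yeast served to express human transcription factors as GST fusions, which were then captured on glutathione beads and labelled with DNA barcodes. Pooled with a tag-only sample, they were incubated with 200 nmole of a 16-mer random double-stranded DNA library for 30 min at room temperature in Tris/NaCl/DTT/glycerol buffer, washed, crosslinked with 0.1% formaldehyde, ligated by proximity, amplified by PCR and sequenced. Dividing each hexamer's read frequency for a factor by its frequency for the tag-only sample gives the binding signal.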

Experiment [2] has as its target T2, ELK3 (Homo sapiens, UniProt P41970 1-407).
T2 sequence: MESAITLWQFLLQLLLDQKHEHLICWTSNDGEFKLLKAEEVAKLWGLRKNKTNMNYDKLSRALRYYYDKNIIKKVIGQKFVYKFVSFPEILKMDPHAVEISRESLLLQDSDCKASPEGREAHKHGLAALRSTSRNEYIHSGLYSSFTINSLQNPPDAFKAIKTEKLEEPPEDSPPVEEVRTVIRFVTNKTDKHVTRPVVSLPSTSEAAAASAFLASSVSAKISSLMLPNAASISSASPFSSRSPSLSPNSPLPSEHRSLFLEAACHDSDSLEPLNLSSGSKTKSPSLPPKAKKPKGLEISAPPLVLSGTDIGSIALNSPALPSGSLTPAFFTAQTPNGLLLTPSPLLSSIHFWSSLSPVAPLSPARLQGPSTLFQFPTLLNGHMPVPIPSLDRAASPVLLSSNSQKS
The settings on record: protein: recombinant; tags: N-terminal GST; dsDNA, one strand shown. The procedure, abridged:
as §1

In experiment [3] the target is CRX (Homo sapiens, UniProt O43186 1-299). The settings on record: protein: recombinant; tags: N-terminal GST; dsDNA, one strand shown. In a few lines: as §1
Sequence of CRX (O43186 whole entry): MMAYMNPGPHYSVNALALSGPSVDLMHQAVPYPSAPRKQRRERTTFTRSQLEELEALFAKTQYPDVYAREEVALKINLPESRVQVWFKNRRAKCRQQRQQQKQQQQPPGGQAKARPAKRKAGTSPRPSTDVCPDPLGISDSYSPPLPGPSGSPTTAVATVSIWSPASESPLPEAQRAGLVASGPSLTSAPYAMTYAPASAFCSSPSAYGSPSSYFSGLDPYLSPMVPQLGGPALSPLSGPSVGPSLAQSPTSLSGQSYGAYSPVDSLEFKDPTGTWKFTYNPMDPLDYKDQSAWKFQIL
Experiment [4] concerns the target T3, SPDEF (Homo sapiens, UniProt O95238 1-335).
T3 sequence: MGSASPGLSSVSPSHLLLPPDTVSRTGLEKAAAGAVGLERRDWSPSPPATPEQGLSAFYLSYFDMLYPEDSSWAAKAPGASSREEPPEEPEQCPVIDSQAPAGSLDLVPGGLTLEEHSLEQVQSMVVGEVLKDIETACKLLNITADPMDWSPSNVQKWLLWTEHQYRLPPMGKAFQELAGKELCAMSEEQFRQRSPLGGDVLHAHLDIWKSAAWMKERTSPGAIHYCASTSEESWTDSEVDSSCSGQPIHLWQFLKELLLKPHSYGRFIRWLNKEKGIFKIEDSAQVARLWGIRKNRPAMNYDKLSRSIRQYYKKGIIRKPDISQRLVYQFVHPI
The settings on record: protein: recombinant; tags: N-terminal GST; dsDNA, one strand shown. In a few lines:
as §1

The target in experiment [5] is T4, ELF5 (Homo sapiens, UniProt Q9UKW6-2 1-255).
T4 sequence: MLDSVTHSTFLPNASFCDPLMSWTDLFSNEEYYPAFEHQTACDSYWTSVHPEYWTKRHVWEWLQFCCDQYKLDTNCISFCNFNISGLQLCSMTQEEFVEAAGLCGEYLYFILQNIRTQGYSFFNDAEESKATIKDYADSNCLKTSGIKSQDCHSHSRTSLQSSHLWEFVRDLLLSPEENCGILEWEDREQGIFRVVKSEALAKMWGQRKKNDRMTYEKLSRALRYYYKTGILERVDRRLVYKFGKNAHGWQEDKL
The settings on record: protein: recombinant; tags: N-terminal GST; dsDNA, one strand shown. In a few lines:
as §1

The target of experiment [6] is HSF1 (Homo sapiens, UniProt Q00613 1-529). The settings on record: protein: recombinant; tags: N-terminal GST; chain copies: 3; dsDNA, one strand shown. In a few lines:
as §1

The target of experiment [7] is T5, SPIC (Homo sapiens, UniProt Q8N5J4 1-248).
T5 sequence: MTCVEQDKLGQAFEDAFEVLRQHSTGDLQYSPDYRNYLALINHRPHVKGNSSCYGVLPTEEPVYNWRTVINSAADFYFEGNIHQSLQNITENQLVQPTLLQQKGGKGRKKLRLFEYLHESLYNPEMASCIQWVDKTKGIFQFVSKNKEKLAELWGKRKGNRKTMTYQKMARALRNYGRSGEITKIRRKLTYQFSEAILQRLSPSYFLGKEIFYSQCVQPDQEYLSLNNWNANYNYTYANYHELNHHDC
The settings on record: protein: recombinant; tags: N-terminal GST; dsDNA, one strand shown. The procedure, abridged:
as §1

Sequence of HSF1 (Q00613 whole entry): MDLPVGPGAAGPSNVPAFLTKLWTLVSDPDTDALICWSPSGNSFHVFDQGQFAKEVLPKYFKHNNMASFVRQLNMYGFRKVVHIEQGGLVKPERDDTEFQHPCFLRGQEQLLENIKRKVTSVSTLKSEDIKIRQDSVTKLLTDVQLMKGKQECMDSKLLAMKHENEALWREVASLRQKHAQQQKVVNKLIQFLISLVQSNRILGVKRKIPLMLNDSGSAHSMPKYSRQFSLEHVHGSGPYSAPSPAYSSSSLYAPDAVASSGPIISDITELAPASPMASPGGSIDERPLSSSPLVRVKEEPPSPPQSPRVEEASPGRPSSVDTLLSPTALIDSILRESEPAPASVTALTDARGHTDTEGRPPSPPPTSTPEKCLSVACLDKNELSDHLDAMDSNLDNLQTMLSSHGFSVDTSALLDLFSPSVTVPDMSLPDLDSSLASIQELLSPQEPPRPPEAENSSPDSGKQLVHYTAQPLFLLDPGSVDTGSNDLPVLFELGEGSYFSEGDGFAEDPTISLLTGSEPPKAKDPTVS

For ATAGCC, the binding signal in experiment [1] is 1.03 fold enrichment (6-mer frequency, TF over GST control); in experiment [2] it was 1.01 fold enrichment (6-mer frequency, TF over GST control); in experiment [3], 1.02 fold enrichment (6-mer frequency, TF over GST control); in experiment [4], 1.08 fold enrichment (6-mer frequency, TF over GST control).

On to AACCGC, for which the binding signal is 1.15 fold enrichment (6-mer frequency, TF over GST control) in experiment [1]; 1.07 fold enrichment (6-mer frequency, TF over GST control) in experiment [2]; 1.02 fold enrichment (6-mer frequency, TF over GST control) in experiment [3]; 1.11 fold enrichment (6-mer frequency, TF over GST control) in experiment [4]; 1 fold enrichment (6-mer frequency, TF over GST control) in experiment [5].

As for ACGCCG, the binding signal in experiment [1] was 1.15 fold enrichment (6-mer frequency, TF over GST control); in experiment [2], 1.11 fold enrichment (6-mer frequency, TF over GST control); in experiment [4] it was 1.04 fold enrichment (6-mer frequency, TF over GST control).

Consider GCAAAC, for which the binding signal in experiment [1] is 1.04 fold enrichment (6-mer frequency, TF over GST control); in experiment [2], 1.04 fold enrichment (6-mer frequency, TF over GST control).

Regarding CACCGG, the binding signal in experiment [1] was 1.11 fold enrichment (6-mer frequency, TF over GST control); in experiment [2] it was 1.16 fold enrichment (6-mer frequency, TF over GST control); in experiment [4], 1.08 fold enrichment (6-mer frequency, TF over GST control); in experiment [5], 1.03 fold enrichment (6-mer frequency, TF over GST control).

For CGAATC, the binding signal is 1.38 fold enrichment (6-mer frequency, TF over GST control) in experiment [6]; 1 fold enrichment (6-mer frequency, TF over GST control) in experiment [7]; 1.12 fold enrichment (6-mer frequency, TF over GST control) in experiment [3]; 1.12 fold enrichment (6-mer frequency, TF over GST control) in experiment [4].

For CGTAAA, the binding signal in experiment [2] was 1.17 fold enrichment (6-mer frequency, TF over GST control); in experiment [6], 1.17 fold enrichment (6-mer frequency, TF over GST control); in experiment [7] it was 1.09 fold enrichment (6-mer frequency, TF over GST control); in experiment [3], 1.15 fold enrichment (6-mer frequency, TF over GST control); in experiment [4], 1.09 fold enrichment (6-mer frequency, TF over GST control); in experiment [5] it was 1.14 fold enrichment (6-mer frequency, TF over GST control).

In the case of CATAAT, the binding signal in experiment [6] is 1.37 fold enrichment (6-mer frequency, TF over GST control); in experiment [7], 1.24 fold enrichment (6-mer frequency, TF over GST control); in experiment [3], 1.93 fold enrichment (6-mer frequency, TF over GST control); in experiment [4], 1 fold enrichment (6-mer frequency, TF over GST control).

Regarding TCGTAT, the binding signal is 1.01 fold enrichment (6-mer frequency, TF over GST control) in experiment [2]; 1.06 fold enrichment (6-mer frequency, TF over GST control) in experiment [6]; 1.06 fold enrichment (6-mer frequency, TF over GST control) in experiment [7]; 1.09 fold enrichment (6-mer frequency, TF over GST control) in experiment [3]; 1.05 fold enrichment (6-mer frequency, TF over GST control) in experiment [4]; 1.01 fold enrichment (6-mer frequency, TF over GST control) in experiment [5].

Turning to TCAAGT, the binding signal in experiment [2] is 1.13 fold enrichment (6-mer frequency, TF over GST control); in experiment [6], 1.08 fold enrichment (6-mer frequency, TF over GST control); in experiment [7], 1.12 fold enrichment (6-mer frequency, TF over GST control); in experiment [3] it was 1.12 fold enrichment (6-mer frequency, TF over GST control); in experiment [4], 1.17 fold enrichment (6-mer frequency, TF over GST control).

In the case of CCCCTA, the binding signal in experiment [2] was 1.38 fold enrichment (6-mer frequency, TF over GST control); in experiment [6] it was 1.02 fold enrichment (6-mer frequency, TF over GST control); in experiment [7], 1.25 fold enrichment (6-mer frequency, TF over GST control); in experiment [3], 1.15 fold enrichment (6-mer frequency, TF over GST control); in experiment [4] it was 1.07 fold enrichment (6-mer frequency, TF over GST control); in experiment [5], 1.1 fold enrichment (6-mer frequency, TF over GST control).

For TGTAAG, the binding signal in experiment [2] was 1.11 fold enrichment (6-mer frequency, TF over GST control); in experiment [6], 1.09 fold enrichment (6-mer frequency, TF over GST control); in experiment [7], 1.22 fold enrichment (6-mer frequency, TF over GST control); in experiment [3], 1.32 fold enrichment (6-mer frequency, TF over GST control); in experiment [4] it was 1.13 fold enrichment (6-mer frequency, TF over GST control); in experiment [5], 1.11 fold enrichment (6-mer frequency, TF over GST control).
